Measured values published in PubChem BioAssay.
The source made the active and inactive calls.

How the values were obtained:
[1] = E. coli DRC41 culture turbidity changes, primary screen, E. coli filamentation inducer project, strain DRC41, OD650, 48 h (AID 1152);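 note: E. coli MC1000 strain DRC41 lacking acrAB efflux pump and sulA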; details: E. coli DRC41 (acrAB sulA), higher = more signal, called active from +8 up or from −8 down
[2] = small-molecule binders of probe aLefty1, primary screen, biochemical, small-molecule microarray, 635/667 nm fluorescence (AID 1153); details: higher = more signal;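 note: score merges spot fluorescence with signal-to-noise ratio from the scanned slide images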
[3] = PSAC antagonists in infected red cells, primary screen, cell-based, P. falciparum Indochina, OD700, 1 h (AID 1154); details: P. falciparum Indochina infected RBC osmotic lysis, higher = more signal, called active from +8 up or from −8 down
[4] = PSAC antagonists in infected red cells, primary screen, cell-based, P. falciparum Indochina, OD700, 2 h (AID 1155);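 note: lysis reports solute entry through the parasite surface anion channel PSAC; channel blockers reduce lysis of infected cells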; details: P. falciparum Indochina infected erythrocytes, osmotic lysis OD700; higher = more signal, called active from +8 up or from −8 down
[5] = osmotic lysis modulators in infected erythrocytes, primary screen, PSAC antagonist project, cell-based, P. falciparum Indochina, OD700, 3 h (AID 1156); details: higher = more signal, called active from +8 up or from −8 down
[6] = PSAC antagonists in infected red cells, primary screen, cell-based, P. falciparum Indochina, OD700, 18 h (AID 1157); details: P. falciparum Indochina infected erythrocytes, osmotic lysis OD700, 18 h; higher = more signal, called active from +8 up or from −8 down
[7] = modulators of S6 phosphorylation in cells, primary screen, cell-based, A549, cytoblot, luminescence, serum-stimulated (AID 1158); details: A549 phospho-S6 cytoblot, 5 h, higher = more signal;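 note: serum-stimulated A549 lung adenocarcinoma cells; signal is phosphorylated S6 detected by cytoblot immunostaining with HRP secondary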
[8] = target: NADPH oxidase 2 (Homo sapiens) (UniProt P04839); assay: NOX2-dependent H2O2 signal modulators, primary screen, NOX inhibitor project, cell-based, HEK293-NOX2, PMA-stimulated, Amplex Red fluorescence (AID 1159); details: 45 min, higher = more signal, called active from +8 up or from −8 down; note: test concentration not given here
[9] = target: NADPH oxidase 4 (Homo sapiens) (UniProt Q9NPH5); assay: NOX4-dependent H2O2 signal modulators, primary screen, NOX inhibitor project, cell-based, HEK293-NOX4, tetracycline-induced, Amplex Red fluorescence (AID 1160); details: 45 min, higher = more signal, called active from +8 up or from −8 down
[10] = target: NADPH oxidase 5 (Homo sapiens) (UniProt Q96PH1); assay: NOX5-dependent H2O2 signal modulators, primary screen, NOX inhibitor project, cell-based, HEK293-NOX5, Amplex Red fluorescence (AID 1161); details: HEK293-NOX5, ionomycin, 45 min, higher = more signal
[11] = A549 cell viability effects, profiling panel, calcein-AM fluorescence, 48 h, basal (AID 1162); details: higher = more signal; note: test concentration not given here
[12] = adipocyte viability effects, profiling panel, cell-based, 3T3-L1 adipocytes, calcein-AM fluorescence, 48 h, basal (AID 1163); details: 3T3-L1 adipocytes viability, higher = more signal; note: test concentration not given here
[13] = HepG2 cell viability effects, profiling panel, calcein-AM fluorescence, 48 h, basal (AID 1164); details: higher = more signal; note: test concentration not given here
[14] = MM1S cell viability effects, profiling panel, calcein-AM fluorescence, 48 h, basal (AID 1165); details: higher = more signal;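 note: viability of MM1S multiple myeloma cells under basal unstimulated conditions; test concentration not given here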
[15] = basal RPMI8226 viability, no added stimulus, profiling panel, cell-based, calcein-AM fluorescence, 48 h, PK04 Diversity Set (AID 1166); details: RPMI8226 myeloma viability, higher = more signal;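 note: cells grown under basal conditions without added stimulus; test concentration not given here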
[16] = basal HepG2 mitochondrial membrane potential changes, profiling panel, cell-based, JC-1 fluorescence, 24 h, 100 nL compound (AID 1167); details: higher = more signal; note: test concentration not given here
[17] = basal 3T3-L1 adipocyte mitochondrial potential changes, profiling panel, cell-based, JC-1 fluorescence, 3T3-L1 adipocytes, 24 h, 100 nL compound (AID 1168); details: JC-1 mitochondrial fluorescence, higher = more signal, called active from +8 up or from −8 down; note: test concentration not given here
[18] = basal RPMI8226 mitochondrial membrane potential changes, profiling panel, cell-based, JC-1 fluorescence, 24 h, 100 nL compound (AID 1169); details: RPMI8226 myeloma, JC-1 mitochondrial potential fluorescence, higher = more signal; note: test concentration not given here
[19] = basal MM1S mitochondrial membrane potential changes, profiling panel, cell-based, JC-1 fluorescence, 24 h, 100 nL compound (AID 1170); details: higher = more signal; note: test concentration not given here
[20] = A549 lung cancer cell viability effects, profiling panel, resazurin fluorescence, 24 h, PK04 Diversity Set (AID 1171); details: higher = more signal, called active from +8 up or from −8 down; note: test concentration not given here

Sequence of NADPH oxidase 5 (Homo sapiens) (Q96PH1 whole entry, looked up): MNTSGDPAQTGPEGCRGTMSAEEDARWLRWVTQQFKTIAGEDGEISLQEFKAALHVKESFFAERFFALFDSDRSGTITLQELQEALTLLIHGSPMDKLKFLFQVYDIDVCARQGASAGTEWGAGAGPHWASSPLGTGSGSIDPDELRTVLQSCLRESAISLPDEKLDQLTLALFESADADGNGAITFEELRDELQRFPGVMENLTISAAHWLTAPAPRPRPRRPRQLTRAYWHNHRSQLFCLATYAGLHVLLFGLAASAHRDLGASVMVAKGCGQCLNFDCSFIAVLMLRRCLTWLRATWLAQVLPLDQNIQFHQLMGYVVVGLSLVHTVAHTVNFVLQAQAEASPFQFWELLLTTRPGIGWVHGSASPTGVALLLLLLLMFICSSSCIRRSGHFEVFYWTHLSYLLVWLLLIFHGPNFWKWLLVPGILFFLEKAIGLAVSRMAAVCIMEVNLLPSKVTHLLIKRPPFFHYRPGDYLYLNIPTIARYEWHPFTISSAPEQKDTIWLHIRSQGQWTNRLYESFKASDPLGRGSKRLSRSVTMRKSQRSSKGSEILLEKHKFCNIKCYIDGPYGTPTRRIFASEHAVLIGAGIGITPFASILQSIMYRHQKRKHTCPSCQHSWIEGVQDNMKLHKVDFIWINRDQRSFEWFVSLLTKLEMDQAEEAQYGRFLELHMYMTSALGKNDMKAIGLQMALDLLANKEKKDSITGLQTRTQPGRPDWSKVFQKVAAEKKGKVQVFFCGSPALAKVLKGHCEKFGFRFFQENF
Sequence of NADPH oxidase 2 (Homo sapiens) (P04839 whole entry, looked up): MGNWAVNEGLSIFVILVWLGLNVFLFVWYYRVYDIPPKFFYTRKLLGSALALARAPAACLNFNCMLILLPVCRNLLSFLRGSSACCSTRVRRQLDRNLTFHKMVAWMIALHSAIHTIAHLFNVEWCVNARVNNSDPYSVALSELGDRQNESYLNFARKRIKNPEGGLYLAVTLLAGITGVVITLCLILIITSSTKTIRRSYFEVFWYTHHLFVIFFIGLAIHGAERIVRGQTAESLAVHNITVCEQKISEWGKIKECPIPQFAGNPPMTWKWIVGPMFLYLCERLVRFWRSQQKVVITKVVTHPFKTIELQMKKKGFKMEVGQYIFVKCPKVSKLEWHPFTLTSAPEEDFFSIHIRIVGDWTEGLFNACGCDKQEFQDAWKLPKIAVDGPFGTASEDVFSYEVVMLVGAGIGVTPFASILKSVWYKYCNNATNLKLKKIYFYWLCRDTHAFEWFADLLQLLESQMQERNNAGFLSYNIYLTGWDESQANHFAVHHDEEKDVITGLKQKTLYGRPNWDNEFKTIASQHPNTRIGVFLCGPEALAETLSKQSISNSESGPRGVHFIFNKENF
Sequence of NADPH oxidase 4 (Homo sapiens) (Q9NPH5 whole entry, looked up): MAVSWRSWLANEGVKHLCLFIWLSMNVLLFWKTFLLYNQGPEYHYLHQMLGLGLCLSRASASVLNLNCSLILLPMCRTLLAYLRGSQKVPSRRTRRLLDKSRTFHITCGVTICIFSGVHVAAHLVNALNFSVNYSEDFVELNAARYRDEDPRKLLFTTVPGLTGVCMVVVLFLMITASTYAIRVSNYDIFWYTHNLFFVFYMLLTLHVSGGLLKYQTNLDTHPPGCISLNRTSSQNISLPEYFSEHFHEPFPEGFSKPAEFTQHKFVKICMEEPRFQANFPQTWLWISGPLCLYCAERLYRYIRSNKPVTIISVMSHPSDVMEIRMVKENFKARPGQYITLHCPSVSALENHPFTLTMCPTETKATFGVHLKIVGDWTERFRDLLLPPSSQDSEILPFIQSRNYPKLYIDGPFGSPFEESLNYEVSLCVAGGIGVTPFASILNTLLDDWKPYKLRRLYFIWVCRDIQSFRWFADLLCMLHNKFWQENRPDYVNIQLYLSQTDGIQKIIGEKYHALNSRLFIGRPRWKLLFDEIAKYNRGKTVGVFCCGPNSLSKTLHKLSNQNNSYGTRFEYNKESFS

SMILES	z-score [1]	composite z-score [2]	z-score [3]	z-score [4]	z-score [5]	z-score [6]	z-score [7]	z-score [8]	z-score [9]	z-score [10]	z-score [11]	z-score [12]	z-score [13]	z-score [14]	z-score [15]	z-score [16]	z-score [17]	z-score [18]	z-score [19]	z-score [20]
CCOC(=O)C[C@H]1[C@H](OC(=O)c2ccc(C(=O)c3ccccc3)cc2)[C@@H](NC(=O)c2ccc3ccccc3c2)c2cc(OCCCO)ccc2N1C(=O)c1ccccc1	-0.558 (inactive)	-0.0134	0.137 (inactive)	-0.0012 (inactive)	-0.97 (inactive)	0.189 (inactive)	-0.357	0.311 (inactive)	0.945 (inactive)	1.06	-0.0566	0.202	-0.458	0.0736	-0.602	-0.245	-1.1 (inactive)	0.314	0.184	-0.412 (inactive)
C=CC[C@]1(C(=O)N(C)C)N=C(c2ccc(OCCCO)cc2)O[C@H]1c1ccccc1N=[N+]=[N-]	0.355 (inactive)	0.313	30.8 (active)	28.4 (active)	2.88 (inactive)	7.33 (inactive)	-0.219	-1.06 (inactive)	1.52 (inactive)	0.668	-0.363	-0.768	-0.2	-0.995	-1.85	-0.358	0.0159 (inactive)	-0.886	-1.23	-0.302 (inactive)
COCCOC(=O)N1C(=O)[C@@]2(c3cc(C#Cc4ccc(OC)cc4)ccc31)[C@H](C(=O)NC[C@H](O)c1ccccc1)[C@H]1C(=O)O[C@H](c3ccccc3)[C@H](c3ccccc3)N1[C@@H]2c1ccc(O)cc1	-0.16 (inactive)	0.289	1.48 (inactive)	0.702 (inactive)	-0.784 (inactive)	0.704 (inactive)	0.236	1.04 (inactive)	0.0374 (inactive)	0.00809	-0.24	0.711	-0.862	-2.08	-2.34	-2.11	1.54 (inactive)	-0.723	0.122	0.397 (inactive)
CCOc1cc(C(O)C2C=CC3C(=O)N(C4CCCCC4)C(=O)C3N2Nc2ccc(OC)cc2)ccc1O (stereo not given)	-0.0582 (inactive)	0.666	6.34 (inactive)	0.679 (inactive)	1.04 (inactive)	0.265 (inactive)	-0.089	-2.2 (inactive)	-3.71 (inactive)	-2.46	0.366	-0.786	0.772	0.26	-0.141	0.551	0.283 (inactive)	-0.0341	-1.87	0.265 (inactive)
NC(N)=NCc1cn(CCc2c[nH]c3ccccc23)nn1	-0.75 (inactive)	-0.151	0.488 (inactive)	0.078 (inactive)	0.0119 (inactive)	0.114 (inactive)	-0.583	-0.00385 (inactive)	0.0455 (inactive)	-3.95	-0.609	-0.596	-0.173	-0.613	-0.286	-1.09	-1.04 (inactive)	-0.588	-0.77	-0.975 (inactive)
COCCOC(=O)N1C(=O)[C@@]2(c3cc(C#Cc4ccc(OC)cc4)ccc31)[C@H](C(=O)N1CCN(c3ncccn3)CC1)[C@H]1C(=O)O[C@H](c3ccccc3)[C@H](c3ccccc3)N1[C@@H]2c1ccccc1OCCO	0.0325 (inactive)	0.406	2.79 (inactive)	2.29 (inactive)	0.641 (inactive)	1.07 (inactive)	-0.43	0.405 (inactive)	0.152 (inactive)	1.06	-0.457	0.0076	0.149	0.325	0.204	0.57	2.03 (inactive)	-0.403	-1.41	-0.785 (inactive)
CC(C)(C)OC(=O)CC[C@@]1(C(=O)O)N=C(c2ccc(OCCCO)cc2)O[C@@H]1c1ccccc1CN=[N+]=[N-]	0.648 (inactive)	0.479	24.5 (active)	10 (active)	-0.0836 (inactive)	1.53 (inactive)	0.0274	0.716 (inactive)	0.691 (inactive)	1.53	0.824	-0.0107	0.0885	0.131	0.813	-0.0553	-0.913 (inactive)	-0.411	-0.579	10.4 (active)
CO[C@H]1O[C@H](CO)[C@@H](OC(=O)Nc2ccccc2-c2ccccc2)[C@H](OC(=O)Nc2ccc3c(c2)OCO3)[C@@H]1OC(=O)Nc1ccc2c(c1)OCO2	-0.609 (inactive)	0.658	15.3 (active)	2.72 (inactive)	1.22 (inactive)	1.11 (inactive)	-0.0176	0.878 (inactive)	-0.722 (inactive)	-1.49	0.105	-1.46	-1.05	-1.49	-1.84	-0.467	1.34 (inactive)	-0.363	-0.263	-1.77 (inactive)
COc1ccc([Si](C)(C)[C@@H]2[C@@H](CCO)O[C@]3(C(=O)N(Cc4cccc(N5C(=O)c6cccc7cccc5c67)c4)c4ccccc43)[C@H]2C)cc1	-0.21 (inactive)	0.0449	3.33 (inactive)	3.66 (inactive)	-0.0486 (inactive)	2.34 (inactive)	0.0181	0.498 (inactive)	0.86 (inactive)	2.42	-1.03	0.421	-3.42	-1.32	-4.25	-0.543	0.145 (inactive)	-1.05	-1.77	-2.26 (inactive)
CN(C)C(=O)[C@@]1(Cc2ccccc2N=[N+]=[N-])COC(c2ccc(OCCCO)cc2)=N1	1.92 (inactive)	-0.781	26.3 (active)	6.99 (inactive)	3.43 (inactive)	1.23 (inactive)	0.685	-1.99 (inactive)	-0.103 (inactive)	-1.82	1.69	-0.541	1.32	-0.257	0.192	1.4	0.0922 (inactive)	-0.934	-1.23	0.325 (inactive)
CC(C)C(=C=CC[C@H](O)c1ccc(OCCO)cc1)C[C@H](O)c1cc(Cl)cc(Cl)c1O	0.049 (inactive)	0.121	19.4 (active)	3.7 (inactive)	1.44 (inactive)	1.24 (inactive)	-0.173	0.532 (inactive)	-0.473 (inactive)	-1.36	0.648	0.831	-0.627	-3.41	-3.74	-1.77	-0.132 (inactive)	-0.124	-0.66	0.885 (inactive)
COCCOC(=O)N1C(=O)[C@@]2(c3cc(C#CC4(O)CCCCCC4)ccc31)[C@H](c1ccccc1OCCO)N1[C@H](c3ccccc3)[C@H](c3ccccc3)OC(=O)[C@H]1[C@@H]2C(N)=O	-0.552 (inactive)	-0.0046	4.08 (inactive)	1.76 (inactive)	-0.971 (inactive)	0.76 (inactive)	-0.255	1.8 (inactive)	-0.551 (inactive)	-0.269	-2.37	0.943	-4.78	-3.43	-4.62	-2.3	1.8 (inactive)	-1.14	-1.88	-2.94 (inactive)
[N-]=[N+]=NCc1ccccc1C[C@@]1(C(=O)NCCN2CCOCC2)N=C(c2ccc(OCCCO)cc2)O[C@@H]1c1ccccc1N=[N+]=[N-]	-0.337 (inactive)	0.534	31.3 (active)	27.4 (active)	2.72 (inactive)	2.46 (inactive)	1.17	-3.58 (inactive)	-1.36 (inactive)	-2.32	-1.6	1.61	-1.05	-1.31	-3.68	0.862	-1.38 (inactive)	-0.923	-1.12	-0.0172 (inactive)
COc1ccc(C(O)C2C=CC3C(=O)N(C)C(=O)C3N2N2CCCCC2)cc1 (stereo not given)	-0.625 (inactive)	0.381	1.41 (inactive)	1.36 (inactive)	-0.138 (inactive)	1.25 (inactive)	-0.734	-0.378 (inactive)	-0.744 (inactive)	-0.369	-0.972	0.0526	0.133	-0.207	-0.0882	-0.49	0.0216 (inactive)	-0.176	0.188	0.014 (inactive)
COCC(=C=CC[C@H](O)c1ccc(OCCO)cc1)C[C@H](O)COCc1ccccc1	1.19 (inactive)	0.179	16.5 (active)	1.61 (inactive)	0.103 (inactive)	-0.749 (inactive)	0.974	-1.6 (inactive)	-0.65 (inactive)	-2.52	0.542	1.24	0.115	-0.26	0.249	1.07	-0.801 (inactive)	-0.245	-0.748	0.925 (inactive)
Cc1ccc(S[C@]2(C(=O)NC(C)C)CC(=O)N(Cc3ccccc3C(F)(F)F)[C@@H]2c2ccc(CO)cc2I)cc1	0.346 (inactive)	0.135	11.2 (active)	0.141 (inactive)	1.03 (inactive)	-0.945 (inactive)	2.05	0.95 (inactive)	-3.44 (inactive)	-1.78	0.0252	0.384	-0.933	-2.38	-3.2	-0.361	-0.123 (inactive)	-0.399	-2.48	1.32 (inactive)
COCCOC(=O)N1C(=O)[C@@]2(c3cc(C#Cc4ccc(OC)cc4)ccc31)[C@H](C(=O)N1CCCCCCC1)[C@H]1C(=O)O[C@H](c3ccccc3)[C@H](c3ccccc3)N1[C@@H]2c1ccc(O)cc1	0.785 (inactive)	1.58	1.04 (inactive)	-0.134 (inactive)	-0.318 (inactive)	-0.518 (inactive)	1.27	-0.76 (inactive)	-0.951 (inactive)	-1.4	-0.938	1.07	-0.618	-0.26	-0.943	-0.73	0.88 (inactive)	-0.0794	-0.559	0.545 (inactive)
COC(=O)[C@@]1(Cc2ccc(OC)cc2)[C@H]2c3cc(C(=O)N(C)C)n(Cc4nc5ccccc5[nH]4)c3C[C@H]2CN1C(=O)c1ccccc1	-2.02 (inactive)	0.905	2.03 (inactive)	0.724 (inactive)	0.482 (inactive)	1.25 (inactive)	0.123	0.576 (inactive)	1.85 (inactive)	2.4	-2.46	-0.529	-1.79	-1.37	-3.86	2.13	-1.24 (inactive)	-0.737	-1.49	-0.88 (inactive)
